Laboratory results as given in PMC7862700, “An all-to-all approach to the identification of sequence-specific readers for epigenetic DNA modifications on cytosine”.

Legend:
Assay in all cases: DAPPL (digital affinity profiling via proximity ligation, sequencing); 10 mM Tris-HCl pH 7.5, 50 mM NaCl, 1 mM DTT, 4% glycerol, room temperature, 30 min; GST-TFs on glutathione beads, 16-mer random dsDNA library, 0.1% formaldehyde crosslink after washing; high values mean tight binding
Conditions in all cases: protein: recombinant; tags: N-terminal GST; dsDNA, one strand shown
ELK1 = molecular target: T1, ELK1 (Homo sapiens, UniProt P19419 1-428)
T1 sequence: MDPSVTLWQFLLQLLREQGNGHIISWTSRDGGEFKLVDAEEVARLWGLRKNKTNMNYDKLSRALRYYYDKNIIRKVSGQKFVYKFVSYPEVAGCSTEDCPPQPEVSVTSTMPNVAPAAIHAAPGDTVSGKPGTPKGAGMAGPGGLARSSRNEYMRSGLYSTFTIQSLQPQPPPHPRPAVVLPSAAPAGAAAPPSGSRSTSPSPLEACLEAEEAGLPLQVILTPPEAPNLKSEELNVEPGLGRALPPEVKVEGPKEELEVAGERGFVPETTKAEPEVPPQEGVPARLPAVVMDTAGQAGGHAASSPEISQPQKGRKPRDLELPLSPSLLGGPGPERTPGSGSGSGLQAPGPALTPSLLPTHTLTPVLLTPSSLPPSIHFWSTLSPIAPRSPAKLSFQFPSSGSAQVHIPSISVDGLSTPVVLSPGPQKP
How it was run: (§1)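 Binding signal is each hexamer's read frequency for a factor divided by its frequency in the tag-only sample. The factors were GST-fused human transcription factors from yeast, captured on glutathione beads, DNA-barcoded and pooled with that sample. Pools were incubated with 200 nmole of a random double-stranded 16-mer DNA library in Tris/NaCl/DTT/glycerol buffer at room temperature for 30 min, then washed, crosslinked with 0.1% formaldehyde, proximity-ligated with BsaI/T4 ligase (1 h, 37 °C), PCR-amplified and sequenced on an Illumina NextSeq500.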

GABPA = molecular target: T2, GABPA (Homo sapiens, UniProt Q06546 1-454)
T2 sequence: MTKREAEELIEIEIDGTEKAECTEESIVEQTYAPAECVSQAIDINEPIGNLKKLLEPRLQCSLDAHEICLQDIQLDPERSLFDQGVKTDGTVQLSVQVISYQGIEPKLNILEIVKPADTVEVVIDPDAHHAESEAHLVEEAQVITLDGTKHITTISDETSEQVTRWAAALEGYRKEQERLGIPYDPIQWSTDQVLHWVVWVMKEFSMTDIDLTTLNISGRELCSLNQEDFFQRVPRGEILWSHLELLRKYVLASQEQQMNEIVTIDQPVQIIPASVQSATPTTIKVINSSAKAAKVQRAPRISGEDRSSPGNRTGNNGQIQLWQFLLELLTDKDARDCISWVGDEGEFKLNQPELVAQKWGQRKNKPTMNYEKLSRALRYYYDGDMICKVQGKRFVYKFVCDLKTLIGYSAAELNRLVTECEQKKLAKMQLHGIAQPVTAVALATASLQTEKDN
How it was run: as §1

ERG = molecular target: T3, ERG (Homo sapiens, UniProt P11308 1-479)
T3 sequence: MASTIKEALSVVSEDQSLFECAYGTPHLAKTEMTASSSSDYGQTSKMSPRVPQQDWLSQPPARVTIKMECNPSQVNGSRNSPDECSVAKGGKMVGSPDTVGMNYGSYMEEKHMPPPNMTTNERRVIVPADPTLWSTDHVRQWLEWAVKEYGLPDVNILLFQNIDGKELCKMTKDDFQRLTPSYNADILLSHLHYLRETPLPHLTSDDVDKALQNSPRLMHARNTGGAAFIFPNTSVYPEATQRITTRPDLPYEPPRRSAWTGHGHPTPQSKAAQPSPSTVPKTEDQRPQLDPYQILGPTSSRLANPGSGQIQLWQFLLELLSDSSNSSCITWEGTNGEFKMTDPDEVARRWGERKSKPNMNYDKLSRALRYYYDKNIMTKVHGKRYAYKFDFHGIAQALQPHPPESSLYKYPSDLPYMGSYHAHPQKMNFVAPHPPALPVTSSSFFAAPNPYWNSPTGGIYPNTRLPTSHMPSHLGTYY
How it was run: as §1

EHF = molecular target: T4, EHF (Homo sapiens, UniProt Q9NZC4 1-300)
T4 sequence: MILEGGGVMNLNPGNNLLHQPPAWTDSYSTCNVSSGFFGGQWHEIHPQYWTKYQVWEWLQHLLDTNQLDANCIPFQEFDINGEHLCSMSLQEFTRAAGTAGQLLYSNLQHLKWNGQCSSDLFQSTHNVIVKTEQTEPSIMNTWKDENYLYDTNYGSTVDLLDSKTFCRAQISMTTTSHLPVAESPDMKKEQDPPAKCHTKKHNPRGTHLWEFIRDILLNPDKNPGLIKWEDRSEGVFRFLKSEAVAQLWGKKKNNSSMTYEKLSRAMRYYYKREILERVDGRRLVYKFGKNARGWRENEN
How it was run: as §1

SPIB = SPIB (Homo sapiens, UniProt Q01892 1-262)
How it was run: as §1

FEV = molecular target: T5, FEV (Homo sapiens, UniProt Q99581 1-238)
T5 sequence: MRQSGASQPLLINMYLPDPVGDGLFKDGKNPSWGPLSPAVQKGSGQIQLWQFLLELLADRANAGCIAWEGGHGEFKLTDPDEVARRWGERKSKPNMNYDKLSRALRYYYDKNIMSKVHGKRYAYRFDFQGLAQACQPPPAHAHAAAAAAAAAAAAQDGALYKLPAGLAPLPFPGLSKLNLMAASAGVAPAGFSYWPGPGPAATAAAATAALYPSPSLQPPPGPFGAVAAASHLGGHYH
How it was run: as §1

ETV5 = ETV5 (Homo sapiens, UniProt P41161 1-510)
How it was run: as §1

ELF4 = ELF4 (Homo sapiens, UniProt Q99607 1-663)
How it was run: as §1

ETV2 = molecular target: T6, ETV2 (Homo sapiens, UniProt O00321 1-342)
T6 sequence: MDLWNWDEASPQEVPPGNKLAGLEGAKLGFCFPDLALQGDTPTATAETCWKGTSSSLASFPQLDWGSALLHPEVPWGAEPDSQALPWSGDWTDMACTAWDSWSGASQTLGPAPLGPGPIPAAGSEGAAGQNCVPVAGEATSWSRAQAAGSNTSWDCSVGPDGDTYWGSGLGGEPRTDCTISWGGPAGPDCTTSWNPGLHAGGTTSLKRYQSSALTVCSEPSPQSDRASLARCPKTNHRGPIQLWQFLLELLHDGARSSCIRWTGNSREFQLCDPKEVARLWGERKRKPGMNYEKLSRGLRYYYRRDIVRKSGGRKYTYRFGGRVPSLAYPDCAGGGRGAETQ
How it was run: as §1

ELF3 = molecular target: T7, ELF3 (Homo sapiens, UniProt P78545 1-371)
T7 sequence: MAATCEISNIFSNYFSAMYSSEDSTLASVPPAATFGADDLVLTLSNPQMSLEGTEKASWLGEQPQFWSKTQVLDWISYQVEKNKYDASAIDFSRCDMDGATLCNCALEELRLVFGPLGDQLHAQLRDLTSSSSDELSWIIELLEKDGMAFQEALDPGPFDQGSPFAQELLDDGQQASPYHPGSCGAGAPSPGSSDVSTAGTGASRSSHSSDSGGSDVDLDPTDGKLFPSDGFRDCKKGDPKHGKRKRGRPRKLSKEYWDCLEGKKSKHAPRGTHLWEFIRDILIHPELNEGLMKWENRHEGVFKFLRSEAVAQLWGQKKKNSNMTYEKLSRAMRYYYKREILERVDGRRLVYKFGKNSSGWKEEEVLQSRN
How it was run: as §1

ETV1 = ETV1 (Homo sapiens, UniProt P50549 1-477)
How it was run: as §1

SPDEF = molecular target: T8, SPDEF (Homo sapiens, UniProt O95238 1-335)
T8 sequence: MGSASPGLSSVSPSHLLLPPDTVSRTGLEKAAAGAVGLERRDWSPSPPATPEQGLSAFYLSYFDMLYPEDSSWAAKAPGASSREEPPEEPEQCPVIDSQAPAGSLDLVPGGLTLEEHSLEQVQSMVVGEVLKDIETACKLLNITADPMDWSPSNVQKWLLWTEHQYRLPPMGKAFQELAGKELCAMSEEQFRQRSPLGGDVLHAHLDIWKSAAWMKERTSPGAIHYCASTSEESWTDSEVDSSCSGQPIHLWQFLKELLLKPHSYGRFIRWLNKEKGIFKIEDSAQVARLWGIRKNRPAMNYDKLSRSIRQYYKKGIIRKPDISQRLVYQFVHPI
How it was run: as §1

Sequence of ETV1 (P50549 whole entry): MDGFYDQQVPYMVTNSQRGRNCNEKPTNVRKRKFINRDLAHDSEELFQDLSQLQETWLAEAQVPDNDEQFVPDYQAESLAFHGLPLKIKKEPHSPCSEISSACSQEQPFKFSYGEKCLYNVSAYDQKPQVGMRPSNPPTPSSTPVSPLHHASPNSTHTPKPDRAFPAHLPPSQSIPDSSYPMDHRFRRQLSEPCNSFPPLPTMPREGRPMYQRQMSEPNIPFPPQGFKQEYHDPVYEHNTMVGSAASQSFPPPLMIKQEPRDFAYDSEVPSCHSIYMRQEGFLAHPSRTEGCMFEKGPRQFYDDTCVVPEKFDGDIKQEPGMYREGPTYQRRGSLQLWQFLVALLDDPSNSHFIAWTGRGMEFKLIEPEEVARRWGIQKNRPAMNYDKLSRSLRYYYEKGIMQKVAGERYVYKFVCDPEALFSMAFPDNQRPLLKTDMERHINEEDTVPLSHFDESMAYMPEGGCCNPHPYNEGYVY
Sequence of ELF4 (Q99607 whole entry): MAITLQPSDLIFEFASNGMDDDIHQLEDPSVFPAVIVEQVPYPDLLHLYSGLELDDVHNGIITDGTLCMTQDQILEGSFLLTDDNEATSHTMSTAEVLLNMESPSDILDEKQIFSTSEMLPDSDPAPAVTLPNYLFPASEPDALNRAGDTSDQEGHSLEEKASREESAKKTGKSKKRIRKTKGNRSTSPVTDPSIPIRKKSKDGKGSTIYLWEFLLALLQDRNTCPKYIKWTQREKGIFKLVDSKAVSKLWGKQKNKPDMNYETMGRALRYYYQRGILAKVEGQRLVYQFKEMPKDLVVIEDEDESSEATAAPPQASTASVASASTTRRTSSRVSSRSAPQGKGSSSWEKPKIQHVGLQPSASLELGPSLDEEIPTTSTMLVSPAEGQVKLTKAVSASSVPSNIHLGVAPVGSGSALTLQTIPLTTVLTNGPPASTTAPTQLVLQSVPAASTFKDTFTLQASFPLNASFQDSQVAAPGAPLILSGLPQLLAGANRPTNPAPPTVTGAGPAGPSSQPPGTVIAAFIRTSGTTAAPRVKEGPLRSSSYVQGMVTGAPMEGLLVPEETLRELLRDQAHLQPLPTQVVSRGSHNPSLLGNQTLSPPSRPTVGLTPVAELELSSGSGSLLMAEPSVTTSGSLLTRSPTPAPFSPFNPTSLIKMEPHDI
Sequence of ETV5 (P41161 whole entry): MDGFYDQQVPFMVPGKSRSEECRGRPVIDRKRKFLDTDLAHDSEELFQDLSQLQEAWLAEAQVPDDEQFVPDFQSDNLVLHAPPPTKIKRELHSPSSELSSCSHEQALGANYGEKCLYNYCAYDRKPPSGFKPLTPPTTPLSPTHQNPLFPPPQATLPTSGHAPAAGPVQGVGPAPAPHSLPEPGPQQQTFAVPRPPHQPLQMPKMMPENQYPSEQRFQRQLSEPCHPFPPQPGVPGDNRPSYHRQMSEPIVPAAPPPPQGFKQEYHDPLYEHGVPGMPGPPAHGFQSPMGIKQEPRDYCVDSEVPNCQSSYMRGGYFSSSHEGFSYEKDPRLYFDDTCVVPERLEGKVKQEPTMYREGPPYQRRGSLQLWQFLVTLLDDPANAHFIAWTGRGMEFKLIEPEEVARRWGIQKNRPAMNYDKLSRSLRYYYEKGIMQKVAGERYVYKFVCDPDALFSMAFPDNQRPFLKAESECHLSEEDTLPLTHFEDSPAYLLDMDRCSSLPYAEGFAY
Sequence of SPIB (Q01892 whole entry): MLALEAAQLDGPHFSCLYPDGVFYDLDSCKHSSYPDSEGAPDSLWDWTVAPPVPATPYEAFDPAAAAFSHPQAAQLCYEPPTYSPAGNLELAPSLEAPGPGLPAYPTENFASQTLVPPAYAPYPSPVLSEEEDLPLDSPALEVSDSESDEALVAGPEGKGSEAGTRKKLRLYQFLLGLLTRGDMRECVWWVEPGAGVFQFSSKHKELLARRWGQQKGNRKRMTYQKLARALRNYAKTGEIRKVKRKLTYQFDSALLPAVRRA

GGTCAC
binding signal (ELK1): 1.02 fold enrichment (6-mer frequency, TF over GST control)
binding signal (GABPA): 1.06 fold enrichment (6-mer frequency, TF over GST control)
binding signal (ERG): 1.01 fold enrichment (6-mer frequency, TF over GST control)
binding signal (EHF): 1.04 fold enrichment (6-mer frequency, TF over GST control)
binding signal (SPIB): 1.02 fold enrichment (6-mer frequency, TF over GST control)
binding signal (FEV): 1.04 fold enrichment (6-mer frequency, TF over GST control)
binding signal (ETV5): 1 fold enrichment (6-mer frequency, TF over GST control)
binding signal (ELF4): 1.03 fold enrichment (6-mer frequency, TF over GST control)
binding signal (ETV2): 1.15 fold enrichment (6-mer frequency, TF over GST control)
binding signal (ELF3): 1.05 fold enrichment (6-mer frequency, TF over GST control)
binding signal (ETV1): 1.02 fold enrichment (6-mer frequency, TF over GST control)
binding signal (SPDEF): 1.05 fold enrichment (6-mer frequency, TF over GST control)
